An excerpt weighted towards active compounds, which were near 1.2% of everything screened.
RGS8-Gao = modulates binding of RGS8 to human Galphao | response (percent of control binding), % at 10 µM | multiplexed bead flow cytometry; actives lie on both sides | P09471 | AID 1423 | hit rate 0.34% among 220,000; in the data active = response below about 60% or above about 140%; inactive = in between;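 note: Galphao activated as the GDP aluminium fluoride complex binding bead-coupled RGS8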
GSH bead fluor = GSH bead compound fluorescence profile; hit rate 0.25% among 190,000; fluorescence (KMESF) at 10 µM; GSH beads flow cytometry, compound fluorescence 488/530 nm; active compounds read high; in the data active = fluorescence above about 89;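 note: glutathione beads carrying GST-tagged Bcl family fusion proteins plus one bare bead set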
RGS4-Gao reg = human RGS4-Galphao interaction regulation. P09471. Multiplexed bead flow cytometry, RGS4-Galphao binding; actives lie on both sides. binding response (% of control), % at 10 µM. hit rate 0.33% among 220,000; in the data active = binding response below about 49% or above about 150%; inactive = in between;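 note: fluorescent Galphao activated with aluminum fluoride binding bead-coupled RGS4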
RGS16-Gao = RGS16-Galphao interaction regulator (human); O15492+P09471; bead-based flow cytometry RGS16-Galphao binding, fluorescence; actives lie on both sides; binding response (% of control), % at 10 µM; hit rate 0.38% among 220,000; AID 1441;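 note: Galphao activated by GDP with aluminum fluoride before binding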
RGS7-Gao reg = human RGS7-Galphao interaction regulation; Multiplexed bead flow cytometry, RGS7-Galphao binding; actives lie on both sides; binding response (% of control), % at 10 µM; hit rate 0.35% among 220,000; in the data active = binding response below about 49% or above about 150%; inconclusive = no clear call, values can overlap the other calls; inactive = in between;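 note: fluorescent Galphao held in activated GDP-AlF4 state binding bead-coupled RGS7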
Avidin bead fluor = compound fluoresces at 488/530 nm on avidin beads; compound fluorescence 488/530 nm, flow cytometry; active compounds read high; hit rate 0.38% among 220,000; fluorescence (KMESF) at 10 µM; in the data active = fluorescence above about 47
RGS-Gao = regulators of human RGS4-Galphao interaction | shares compounds with RGS16-Gao | multiplexed bead flow cytometry, RGS–Galpha-o binding | RGS4–Galpha-o binding response, % at 10 µM | hit rate 99% among 1,600 | AID 1504;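 note: fluorescently labeled Galpha-o bound to GDP with aluminium fluoride binding biotinylated RGS beads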
Biotin-avidin = counter-screen: compounds disrupting biotin binding to avidin beads; 1,700 tested, under 10 active; streptavidin beads, fluorescein-biotin binding, flow cytometry; AID 1783; inhibition, % at 10 µM; shares compounds with RGS16-Gao;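 active = inhibition above 50%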;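 note: median green fluorescence of gated singlet beads compared with DMSO control wells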
RGS8-Gao single = confirmation of regulators of human RGS8-Galphao interaction; hit rate 3% among 1,700; shares compounds with RGS16-Gao; binding response (% of control), % at 10 µM; bead-based flow cytometry RGS8-Galphao binding, fluorescence; actives lie on both sides; in the data active = binding response below about 72% or above about 130%; inactive = in between;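 note: Galphao activated as GDP AlF4 complex before binding bead RGS8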
RGS7-Gao single = RGS7-Galphao interaction regulation, single point confirmation; shares compounds with RGS16-Gao; bead-based flow cytometry RGS7-Galphao binding; actives lie on both sides; response (percent of control binding), % at 10 µM; hit rate 7.8% among 1,700; AID 1837; in the data active = response below about 75% or above about 130%; inactive = in between;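 note: fluorescent Galphao activated with GDP and aluminum fluoride binding bead-coupled RGS7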
RGS16-Gao conf = RGS16-Galphao interaction regulation, single point confirmation. shares compounds with RGS16-Gao. bead-based flow cytometry, RGS16-Galphao binding; actives lie on both sides. response (% of control binding), % at 10 µM. hit rate 4% among 1,700. AID 1838; in the data active = response below about 74% or above about 130%; inactive = in between;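 note: Galphao activated as the GDP aluminium fluoride complex binding bead-coupled RGS16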
RGS4-Gao confirm = confirmation of regulators of human RGS4-Galphao interaction | shares compounds with RGS16-Gao | RGS4-Galphao binding, multiplexed bead flow cytometry; actives lie on both sides | binding response (% of control), % at 10 µM | hit rate 4% among 1,700; in the data active = binding response below about 74% or above about 130%; inactive = in between
RGS19-Gao conf = confirmation of regulators of human RGS19-Galphao interaction; response (percent of control binding), % at 10 µM; shares compounds with RGS16-Gao; hit rate 5% among 1,700; bead-based flow cytometry RGS19-Galphao binding; actives lie on both sides; AID 1841; in the data active = response below about 50% or above about 160%; inactive = in between
Target sequence (P09471 whole entry, looked up): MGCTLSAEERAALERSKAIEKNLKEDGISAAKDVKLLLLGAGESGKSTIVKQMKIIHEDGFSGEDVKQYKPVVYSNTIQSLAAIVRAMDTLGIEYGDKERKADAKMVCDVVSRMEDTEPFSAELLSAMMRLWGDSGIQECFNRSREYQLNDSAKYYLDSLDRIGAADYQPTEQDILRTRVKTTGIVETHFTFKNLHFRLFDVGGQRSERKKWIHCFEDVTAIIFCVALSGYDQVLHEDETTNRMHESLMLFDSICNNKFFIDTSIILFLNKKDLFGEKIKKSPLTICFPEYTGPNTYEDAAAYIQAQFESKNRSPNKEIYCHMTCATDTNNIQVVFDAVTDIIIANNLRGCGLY
Target sequence (P49795 whole entry, looked up): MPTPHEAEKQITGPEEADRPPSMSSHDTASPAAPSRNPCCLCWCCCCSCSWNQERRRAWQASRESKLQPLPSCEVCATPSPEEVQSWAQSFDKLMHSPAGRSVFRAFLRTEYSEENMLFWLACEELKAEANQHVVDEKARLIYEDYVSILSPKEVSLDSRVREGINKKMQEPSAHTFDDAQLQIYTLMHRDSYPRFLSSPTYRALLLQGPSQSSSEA
Each line names hits and unclear results; the compound was inactive in the other large screens (follow-up assays come after a bar, where shown); [ ] = another dose, or the depositor's remark. Unless noted, the rule behind the calls is not given here.

CC(=O)Nc1ccccc1-c1nc2ccc(C(=O)N3CCN(c4cc(C)ccc4C)CC3)cc2[nH]c1=O	RGS7-Gao reg 168[activator], Avidin bead fluor 78 | RGS-Gao 111 | Biotin-avidin inactive | RGS8-Gao single inactive | RGS7-Gao single 74 | RGS16-Gao conf inactive | RGS4-Gao confirm inactive | RGS19-Gao conf inactive
O=C(NCc1ccco1)c1ccc(COc2ccc(Cl)cc2)cc1	RGS16-Gao 11.7 | RGS-Gao 89.0 | Biotin-avidin inactive | RGS8-Gao single inactive | RGS7-Gao single inactive | RGS16-Gao conf inactive | RGS4-Gao confirm inactive | RGS19-Gao conf inactive
CC(C)c1cccc(C(C)C)c1OCCCCN1CCCC1	none (no result: RGS8-Gao, RGS4-Gao reg, RGS16-Gao, RGS7-Gao reg, Avidin bead fluor) | Biotin-avidin inactive | RGS8-Gao single inactive | RGS7-Gao single inactive | RGS16-Gao conf inactive | RGS4-Gao confirm inactive | RGS19-Gao conf inactive
Cc1cc(Oc2ccccc2)nc(-c2ccccc2)n1	none
COc1cc(C(F)(F)F)nc(-c2ccccn2)n1	RGS7-Gao reg inconclusive
COc1ccc(-c2csc(NC(=O)c3ccc(OCC(=O)N4CCOCC4)c(OC)c3)n2)cc1OC	RGS16-Gao 18.4 | RGS-Gao 97.0 | Biotin-avidin inactive | RGS8-Gao single inactive | RGS7-Gao single inactive | RGS16-Gao conf inactive | RGS4-Gao confirm inactive | RGS19-Gao conf inactive
Cc1cc(-c2n[nH]c(=S)n2Cc2ccco2)n(C)n1	RGS16-Gao 10 | RGS-Gao 90 | Biotin-avidin inactive | RGS8-Gao single inactive | RGS7-Gao single inactive | RGS16-Gao conf inactive | RGS4-Gao confirm inactive | RGS19-Gao conf inactive
Cc1cc(OC(=O)c2ccc(S(=O)(=O)N3CCCC3)cc2)c([N+](=O)[O-])c(=O)[nH]1	RGS8-Gao 142[activator] | RGS-Gao 112 | Biotin-avidin inactive | RGS8-Gao single inactive | RGS7-Gao single inactive | RGS16-Gao conf inactive | RGS4-Gao confirm inactive | RGS19-Gao conf inactive
CCOC(=O)c1[nH]c(C)c(C(=O)Nc2ccc(F)cc2)c1C	none
N#C/C(=C\c1cccc(NC(=O)c2ccccc2Cl)c1)C(=O)NCCc1ccccc1	none
COc1ccccc1Cn1[nH]nnc1=S	RGS7-Gao reg inconclusive (no result: GSH bead fluor)
COc1cc2c(cc1NC(=S)NC(=O)/C=C/c1ccco1)oc1ccccc12	RGS16-Gao 21 | RGS-Gao 103 | Biotin-avidin inactive | RGS8-Gao single inactive | RGS7-Gao single inactive | RGS16-Gao conf inactive | RGS4-Gao confirm inactive | RGS19-Gao conf inactive
Cc1ccc(N=Cc2nc(-c3ccc(C)cc3)oc2O)cc1	none
CC(C)Sc1nc2ccc(N3C(=O)C4CCCCC4C3=O)cc2s1 (stereo not given)	RGS16-Gao 21 | RGS-Gao 88 | Biotin-avidin inactive | RGS8-Gao single inactive | RGS7-Gao single inactive | RGS16-Gao conf inactive | RGS4-Gao confirm inactive | RGS19-Gao conf inactive

Compound activity (PubChem)
